This note sets out measurements from the supplement of paper PMC6555819.

The first test has as its system PXR:RXRa (NR concentration 270 nM, RXRa partner concentration 90 nM). Kind of test: PBM binding z-score (relative to random genomic background probes); higher = stronger binding; sequences stand for … in GC…GCGATTGACAGCGTAGAATGAAGG
The method in brief: (§1)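 Binding buffer was PBS pH 7.4 with 2% milk, 0.02% Triton X-100, 1 mM DTT, 0.2 mg/mL BSA and 0.4 mg/ml salmon testes DNA. In it, ligand-free nuclear receptor dimers were incubated 1 h on custom Agilent 4×180K protein-binding microarrays carrying double-stranded probes. Antibodies against each partner (one per run) detected binding, and z-scores were calculated against random background probes after regression normalization of scanned fluorescence.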
Sequence ATCGCAAGGTCGACGAGGTGAGTATACACCGTTT showed a PBM binding z-score of 1.89.

GCTAGTTGGTCAGTAAAAGGTCACACCCCGGTCG gave a PBM binding z-score of 4.6.

On to ACTAGAAGGCCAAGTTTGGGTCACTCAAACAAAG, for which the PBM binding z-score is 1.2.

Consider TATACAGGGTCAAAGTCCAGAGTACGAATGTCGA, for which the PBM binding z-score was 4.6.

With GCTGCTAGGTCAGGTTGATCAGCTAACGGGTACG, the PBM binding z-score is 0.316.

Turning to TCATATGGGTAATACAGGTGAAAGTCGGCATCTA, the PBM binding z-score came out at 0.281.

In turn, ACTAGCAGGTCAAGTTTGGGTCACTCAAACAAAG had a PBM binding z-score of 4.22.

TCTATTAGTTGAAGGCCAACCGACGAGTCCGTTT yielded a PBM binding z-score of 0.903.

As to TTACCAAGGTGAAAGGTTGTTGATGCACGCCTTG, the PBM binding z-score was 1.28.

For the sequence CGAACTCGGTCATCCAGGACAGTGAATACATTGA, the PBM binding z-score was 0.205.

In turn, TCATAGAGGTAAAAGGTGAAAGTCGGTGTGGTAA registered a PBM binding z-score of 2.07.

Turning to TTACCAAGGTGAGCTGAGGTCGTTGAACCAACTC, the PBM binding z-score was found to be 5.01.

In the case of TAGCCTAGGTCATTGGGCCAGTATCGTACGCATC, the PBM binding z-score came out at 1.68.

Sequence AGAACTAGGGCAATGAGTTGATAGCACGGGTGGC showed a PBM binding z-score of 0.226.

Regarding CCTACTGGACCATTCAGAGGTCATTGATCATATG, the PBM binding z-score stood at 4.92.

Consider CGTCCAAGGTCAAAGGACAGTGAAGAGATGACGG, for which the PBM binding z-score is 3.74.

CGTCAAAGATCAACTAAGGTAACGTAAAGCACGC: the PBM binding z-score came out at 1.32.

The sequence TAGCCTAGGTCATGTGCCAGTATACCACGCGAAC registered a PBM binding z-score of 1.53.

Sequence TCATATAGGTAAACGCTAGGTGAAAGTCCGATCT gave a PBM binding z-score of 0.584.

CCGACTGGGGCATAAGGATACCATAAGCCAGCCC displayed a PBM binding z-score of -0.797.

In turn, AATACAGGGTCATTGTAGGCCAGAGTACGCACAG yielded a PBM binding z-score of 4.83.

As for ATAGAAAGGTCGAGGTGAGTATAGAGAAAGGGAA, the PBM binding z-score worked out at 2.55.

Take ATCTCTAGGTCAAGATAGTTCAGTGAATGCAAAT: the PBM binding z-score came to 5.27.

In turn, ATACCAAGGTGATCGTGAAGTCGTTGATACTAAC had a PBM binding z-score of 0.468.

For the sequence AACTCTAGGTAACCAAGTTCAGTGAATGCCGAAC, the PBM binding z-score was 1.69.

In turn, CCTGCTAGGTCACGGTCAGCTAATCTACAGTATG came in with a PBM binding z-score of 2.08.

Take ATATGTAGGTTATGGGTCATTCAGGTTGGTTCGC: the PBM binding z-score turned out to be 4.

As to TTATCAAGGTGAGCTGAGGTCGTTGATCCAACTC, the PBM binding z-score amounted to 4.8.

Sequence ATCTCTAGGTAAGGTTCAGTGAAAGATCGATAGA gave a PBM binding z-score of 0.838.

Turning to TGAATGAGGTTAAAGATCTGGGAACGTGGCGTCG, the PBM binding z-score is 1.19.

Regarding CGTCAAAGTACAACTAAGGTAACGTAAAGCACGC, the PBM binding z-score came to 0.34.

Turning to CAAACTAGGTCAGAACAGGACAGTGAAGGATGAT, the PBM binding z-score was 1.06.

GTACCAAGGTGAATAGGGCGTTGATGAGTAGGCG showed a PBM binding z-score of -0.0283.

Turning to AGAATGATGTTATACGTAGATCAGGGAAGAAAGT, the PBM binding z-score is -0.0656.

For CCTCGGAGGGCAACAGGAGGTCAGAGCTGCCAGA, the PBM binding z-score was 3.35.

The sequence CCAGCCAGGTGAAAGGTAACTCAGTCTGGTACGC yielded a PBM binding z-score of 0.479.

CTAGAAAGGTCGTGCTCAGGTGAGTATACCAAAC came in with a PBM binding z-score of 2.82.

Regarding ATATGTAGGTTACATCCGGGTCATTCAGGCTATG, the PBM binding z-score was 3.62.

CCTAGCAGGCCAATTTGGGTCACTCAAGGCTTGA returned a PBM binding z-score of 1.12.

In turn, CCTGCTAGGTCATGGTCAGATAATCTACAGTATG displayed a PBM binding z-score of 1.35.

The subject of a further test is PXR homodimer (NR concentration 270 nM). The description is as above. In outline: as §1
ATCGCAAGGTCGACGAGGTGAGTATACACCGTTT showed a PBM binding z-score of 0.566.

GCTAGTTGGTCAGTAAAAGGTCACACCCCGGTCG displayed a PBM binding z-score of 0.747.

ACTAGAAGGCCAAGTTTGGGTCACTCAAACAAAG came in with a PBM binding z-score of -0.219.

With TATACAGGGTCAAAGTCCAGAGTACGAATGTCGA, the PBM binding z-score came to 1.31.

Regarding GCTGCTAGGTCAGGTTGATCAGCTAACGGGTACG, the PBM binding z-score was -0.392.

Sequence TCATATGGGTAATACAGGTGAAAGTCGGCATCTA displayed a PBM binding z-score of -0.317.

Sequence ACTAGCAGGTCAAGTTTGGGTCACTCAAACAAAG displayed a PBM binding z-score of 0.228.

As to TCTATTAGTTGAAGGCCAACCGACGAGTCCGTTT, the PBM binding z-score was 1.4.

TTACCAAGGTGAAAGGTTGTTGATGCACGCCTTG showed a PBM binding z-score of -0.373.

In the case of CGAACTCGGTCATCCAGGACAGTGAATACATTGA, the PBM binding z-score is -0.0652.

In turn, TCATAGAGGTAAAAGGTGAAAGTCGGTGTGGTAA showed a PBM binding z-score of -0.248.

TTACCAAGGTGAGCTGAGGTCGTTGAACCAACTC registered a PBM binding z-score of 0.275.

In turn, TAGCCTAGGTCATTGGGCCAGTATCGTACGCATC gave a PBM binding z-score of -0.331.

As for AGAACTAGGGCAATGAGTTGATAGCACGGGTGGC, the PBM binding z-score was found to be 0.366.

CCTACTGGACCATTCAGAGGTCATTGATCATATG came in with a PBM binding z-score of 3.43.

In turn, CGTCCAAGGTCAAAGGACAGTGAAGAGATGACGG had a PBM binding z-score of 0.957.

As for CGTCAAAGATCAACTAAGGTAACGTAAAGCACGC, the PBM binding z-score was found to be 0.224.

Regarding TAGCCTAGGTCATGTGCCAGTATACCACGCGAAC, the PBM binding z-score was -0.113.

In the case of TCATATAGGTAAACGCTAGGTGAAAGTCCGATCT, the PBM binding z-score came out at 0.4.

Turning to CCGACTGGGGCATAAGGATACCATAAGCCAGCCC, the PBM binding z-score is -0.877.

For the sequence AATACAGGGTCATTGTAGGCCAGAGTACGCACAG, the PBM binding z-score was found to be 0.912.

For ATAGAAAGGTCGAGGTGAGTATAGAGAAAGGGAA, the PBM binding z-score stood at 0.613.

With ATCTCTAGGTCAAGATAGTTCAGTGAATGCAAAT, the PBM binding z-score is 1.48.

ATACCAAGGTGATCGTGAAGTCGTTGATACTAAC registered a PBM binding z-score of -0.0567.

AACTCTAGGTAACCAAGTTCAGTGAATGCCGAAC had a PBM binding z-score of 1.29.

In turn, CCTGCTAGGTCACGGTCAGCTAATCTACAGTATG came in with a PBM binding z-score of -0.469.

In turn, ATATGTAGGTTATGGGTCATTCAGGTTGGTTCGC registered a PBM binding z-score of 1.51.

With TTATCAAGGTGAGCTGAGGTCGTTGATCCAACTC, the PBM binding z-score was 0.706.

ATCTCTAGGTAAGGTTCAGTGAAAGATCGATAGA came in with a PBM binding z-score of 0.974.

TGAATGAGGTTAAAGATCTGGGAACGTGGCGTCG: the PBM binding z-score is -0.0436.

CGTCAAAGTACAACTAAGGTAACGTAAAGCACGC: the PBM binding z-score is 0.247.

For CAAACTAGGTCAGAACAGGACAGTGAAGGATGAT, the PBM binding z-score was 0.211.

With GTACCAAGGTGAATAGGGCGTTGATGAGTAGGCG, the PBM binding z-score is 0.127.

Sequence AGAATGATGTTATACGTAGATCAGGGAAGAAAGT displayed a PBM binding z-score of 0.403.

For CCTCGGAGGGCAACAGGAGGTCAGAGCTGCCAGA, the PBM binding z-score was -0.207.

Turning to CCAGCCAGGTGAAAGGTAACTCAGTCTGGTACGC, the PBM binding z-score is -0.522.

For CTAGAAAGGTCGTGCTCAGGTGAGTATACCAAAC, the PBM binding z-score stood at 0.0874.

The sequence ATATGTAGGTTACATCCGGGTCATTCAGGCTATG showed a PBM binding z-score of 2.13.

On to CCTAGCAGGCCAATTTGGGTCACTCAAGGCTTGA, for which the PBM binding z-score is -0.236.

As for CCTGCTAGGTCATGGTCAGATAATCTACAGTATG, the PBM binding z-score is -0.264.
